Laboratory results taken from PubChem BioAssay (NCATS).
Records with an inconclusive call do not appear. Active and inactive are the calls of the source. Calls come from the whole dose curve; as a rule, active = well fitted inhibition curve with a large enough effect; inconclusive = small, poorly fitted or top-dose-only effect; inactive = flat fitted curve, though single readings scatter.

experiment: qHTS for Inhibitors of Plasmodium falciparum (DD2) proliferation (AID 504314); conditions: P. falciparum Dd2 in erythrocytes, SYBR Green growth, 72 h; series mostly up to 6.11 µM; activity, negative = inhibition: at the top concentration
From the text: Plasmodium falciparum is a virulent malarial parasite that kills 1-2 million people worldwide each year. Malaria not only inflicts tremendous suffering and morbidity on the human population, but has dramatically influenced the course of civilization with profound sociological and economic implications (Shah, S. 2010). Transmitted by mosquitoes, the sporozoite form of the parasite enters the blood stream to infect hepatocytes, where they become merozoites that infect red blood cells (erythrocytes). Within erythrocytes, merozoites begin a […] cycle of growth and division, after which the parasite is released to infect new red blood cells. Gametocytes, which form within erythrocytes as well, circulate in the bloodstream and are ingested by the mosquito, thereby completing the life cycle (see CDC website). To profile malarial lines for differential chemical responses and to identify inhibitors of malarial growth, an assay that measures P. falciparum growth and replication within erythrocytes was employed. This assay uses a DNA binding fluorescent dye (SYBR Green) to detect parasite DNA following cell lysis. Because mature erythrocytes lack DNA, only Plasmodium-derived DNA is detected. The P. falciparum line cp250, derived from a malarial isolate from Cambodia, (Mu, J., et al. 2010) was added to the panel of lines, Dd2, HB3, 7G8 and GB4 in this study.
Laboratory of Assay Development and Screening Technology [ADST] and NIH Chemical Genomics Center [NCGC]
Boston University, Chemistry Department, Center for Chemical Methodology and Library Development [CMLD-BU]
NIH National Institute of Allergy and Infectious Diseases [NIAID]
ADST Assay Protocol Summary:
The 1536-well SYBR Green viability assay was based on the method of Bennett et al (2004) and described previously in 1536-well format (Yuan J., et al. 2009). For screening 3 ul culture medium was dispensed into 1536 well black clear bottom plates (Aurora Biotechnologies) using a Multidrop Combi (Thermo Fisher Scientific Inc.), 23 nL compounds in DMSO were added by a pin transfer (Cleveland, P.H. and Koutz, P.J, 2005) using a pin tool-based delivery system (Kalypsys), and 5 ul of erythrocytes infected with P. falciparum one of five lines (cp250, Dd2, HB3, 7G8 or GB4, 0.3% parasitemia, 2.5% hematocrit final concentration) were added. The plates were incubated at 37C in a humidified incubator in 5% CO2 for 72 h, and 2 ul lysis buffer (20 mM Tris HCl, 10 mM EDTA, 0.16% saponin, 1.6% triton X, 10X SYBR Green I (supplied as 10,000X final concentration by Invitrogen) was added to each well. The plates were mixed for 25 sec with gentle shaking and incubated overnight at room temperature in the dark. The following morning, fluorescence intensity at 485(14) nm excitation and 535(25) nm emission wavelengths was measured on an EnVision (Perkin Elmer) plate reader. Plate reads were normalized relative to the control inhibitor (0.29 uM artemisinin) and vehicle (DMSO) wells present on each plate and then corrected by an algorithm using vehicle-only control plates at the beginning and end of the compound plate stack.
Shah, S. (2010). The Fever: how malaria has ruled humankind for 500,000 years. New York, Sarah Crichton Books.
CDC web site, http://www.cdc.gov/malaria/about/biology/index.html
Mu, J., Myers, R.A., Jiang, H., Liu, S., Ricklefs, S., Waisberg, M., Chotivanich, K., Wilairatana, P., Krudsood, S., White, N.J., et Plasmodium falciparum genome-wide scans for positive selection, recombination hot spots and resistance to antimalarial drugs Nature Genetics 2010, 42, pp 268-271
Bennett TN, Paguio, M., Gligorijevic, B., Seudieu, C., Kosar, A. D., Davidson, E., and Roepe, P. D. Novel, rapid, and inexpensive cell-based quantification of antimalarial drug efficacy Antimicrobial Agents Chemother. 2004, 48(5): pp 1807-10
Yuan J, Johnson RL, Huang RL, Wichterman J, Jiang HY, Hayton K, Fidock DA, Wellems TE, Inglese J, Austin CP, Su XZ. […]
Potency is the fitted concentration of half-maximal effect.

activity, negative = inhibition, inactive:
COC(=O)C[C@H]1c2ccccc2C2=C(C[C@@H](C)[C@H]3C(=O)NC(=O)[C@@H]23)N1C(=O)OC 0.333%, COC[C@@H](OC(C)=O)[C@H]1OCc2ccccc2[C@H]1C=Cc1ccccc1 -8.75%, COc1cccc([C@@H]2Oc3ccc(OC)cc3C(=O)[C@@H]2OC(=O)N[C@H]2CCCc3ccccc32)c1 -23.5%, COC(=O)[C@H](Cc1ccccc1)NC(=O)O[C@@H]1C(=O)c2cc(OC)ccc2O[C@H]1c1ccc(OC)c(Br)c1 -7.95%, C=CCC12OC3(OC)CC1[C@H](C)[C@@H](c1ccccc1)C2[C@]3(O)CC=C (stereo not given in full) -4.79%, C#CCCCON=C1C[C@@H](O)[C@H](O)[C@H]2[C@@H]3C(=O)N(Cc4ccc5c(c4)OCO5)C(=O)[C@@H]3CC[C@H]12 -11.5%, CCCCCCCc1cc2ccccc2c2c(C=O)c(CCCC)c(C(=O)OC)n12 -12.3%, CCN(CC)CCCN=C1NC(c2cccc(F)c2)C(C(=O)OC)=C(C)N1Cc1ccccc1 (stereo not given) 1.89%, C=CCN1C(=O)[C@]2(OCCC=C[C@H]2C)c2ccccc21 -0.989%, COC(=O)[C@H]1[C@@H](c2ccccc2)NC(=O)N(Cc2ccccc2)[C@@H]1C -1.18%, C[C@H]1[C@H](N=[N+]=[N-])[C@H](O)CCO[C@@H]1c1ccccc1 -9.76%, CC1(OC(=O)CCc2ccccc2)C(=O)C=C2C=C(C3CC3)OC=C2C1=O (stereo not given) -4.35%, COC(=O)C1=C[C@@]2(c3ccc(OC)cc3[C@@H](OC)[C@@H]2C)[C@@H]2C=C[C@@H]1C2 -8.39%, CC1(OC(=O)C2CCCC2)C(=O)C=C2C=C(c3ccsc3)N(C3CC3)C=C2C1=O (stereo not given) -0.441% [at 1.12 µM], C[C@@H]1CC[C@H]2C(=O)N(Cc3ccc(Cl)cc3)C[C@@H](O)CN2[C@@H]1c1cccc(Br)c1 -11.4%, COCCN1C(=O)NC(c2cccc(C(F)(F)F)c2)C(C(C)=O)=C1C (stereo not given) -3.11%, CCCCCCCc1cc2ccccc2c2c(C(=O)OCC)c(C(=O)OCC)c(C(=O)OCC)n12 -2.11%, O=C(NCCOc1ccccc1)O[C@@H]1C(=O)c2cc(Br)ccc2O[C@H]1c1ccc2c(c1)OCO2 -9.94%, COc1cccc(CO[C@H]2C=C[C@@H](c3ccccc3)O[C@H]2COC(C)=O)c1 -0.734%, Cc1cc(O)cc(O)c1C(=O)OC1(C)C(=O)C=C2C=C(C=CCO)OC=C2C1=O (stereo not given) 0.618%, COC(=O)CCC(=O)OC1(C)C(=O)C=C2C=C(C3CC3)N(CCCOC(C)C)C=C2C1=O (stereo not given) -1.07% [at 1.12 µM], COCC=CC1=CC2=CC(=O)C(C)(OC(=O)c3cnc4ccccc4n3)C(=O)C2=CN1CC1CC1 (stereo not given) -9.84%, N#CCCN(CC#Cc1ccccc1)OCc1ccccc1 -0.161%, CCCCCCCC1=Cc2ccccc2C(CC(C)=O)N1C(=O)OC (stereo not given) -17.1%, O=C1[C@@H]2[C@H]3[C@H](O)[C@H](O)CC(=NOC[C@@H](O)COCc4ccco4)[C@@H]3CC[C@H]2C(=O)N1C[C@@H]1CCCO1 -0.652%, CCCCC[C@]12Cc3cc(OC)c(OC)cc3[C@H](O1)c1c(cc(C)n(-c3ccccc3)c1=O)O2 -6.79%, COc1cccc([C@@H]2Oc3ccc(Br)cc3C(=O)[C@@H]2OC(=O)N[C@H]2CCCc3ccccc32)c1 -6.46%, COc1ccc(COC(=O)NN=C2C[C@@H](O)[C@@H](O)[C@@H]3[C@H]4C(=O)N(c5cccc(Oc6ccccc6)c5)C(=O)[C@@H]4CC[C@H]23)cc1 -9.84%, O=C1[C@@H]2[C@H]3[C@H](O)[C@H](O)CC(=NOC[C@@H](O)COCc4ccco4)[C@H]3CC[C@H]2C(=O)N1c1ccc(F)cc1F -1.24%, COCCN1C(=O)NC(c2ccco2)C(C(=O)OC)=C1C (stereo not given) -5.81%, COC(=O)N1C(C2CC2)=Cc2ccccc2C1CC(C)=O (stereo not given) -2.33% [at 1.12 µM], CCOC(=O)CN1C(=O)NC(c2cccc(F)c2)C(C(C)=O)=C1C (stereo not given) -9.04%, CC(C)=CCCC(C)=CCON=C1C[C@@H](O)[C@@H](O)[C@@H]2[C@H]3C(=O)N(c4cccc(Oc5ccccc5)c4)C(=O)[C@@H]3CC[C@H]12 4.99%, CCN1C(=NCc2ccccc2)N[C@@H](c2ccccc2)[C@H](C(=O)OC)[C@H]1C -17.6%

Potency, active:
COc1ccc(C=CC2=C[C@]3(C)C[C@]2(C)[C@H](c2ccc(OC)cc2)CC3=O)cc1 1500 nM

Potency, inactive:
COCCN1C(=O)N[C@@H](CCc2ccccc2)[C@H](C(=O)OC)[C@H]1C, C=CCN1c2ccccc2[C@]23CCC(=O)N(CCOC)C2=NC(C(=O)OC)=C(C(=O)OC)[C@H]13, C=CC1=C2C=C(C3CC3)N(CCOC)C=C2C(=O)C(C)(OC(=O)c2ccco2)C1=O (stereo not given), CCCCC1=CC2=C(c3ccco3)C(=O)C(C)(OC(=O)c3ccc(OC)cc3)C(=O)C2=CN1C(CO)CO (stereo not given), CCN1C(=O)N[C@@H](c2ccccc2)[C@@H](C(=O)OC)[C@H]1C
